Assay results: PubChem BioAssay AID1159580 (chemical genetic matrix, 2015)
Where “and” joins values, the source holds several entries; their conditions need not be identical. Equal entries are not always repeated. The whole screen tested about 5,500 compounds, of which about 2,000 (36%) were called active. Another 18% or so got no clear call; they are omitted. Rule as the data show it: active = normalized growth mostly below about 0.91 (no sharp cut-off); inconclusive = no clear call, values can overlap the other calls; inactive = mostly above about 0.92. Some of the results follow.

Experiment: chemical genetic growth profiling, strain panel (AID 1159580);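 also: tested at 20 µM; growth read once vehicle control cultures reached saturation at 30 °C; 1 = growth at the plate median or of vehicle wells; lower values mean less growth of the strain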
Conditions: S. cerevisiae deletion strains, growth OD

Measured: normalized growth

CCOc1ccc(Cc2nccc3cc(OCC)c(OCC)cc23)cc1OCC
inactive: locus YAL013W, strain DEP1, stronger effect = lower value 0.976 | locus YAL021C, strain ccr4, stronger effect = lower value 0.946 | locus YAL026C, strain drs2, stronger effect = lower value 0.974 | locus YAL030W, strain snc1, stronger effect = lower value 0.99 | locus YBL061C, strain skt5, stronger effect = lower value 0.968 | locus YBR009C, strain hhf1, stronger effect = lower value 0.975 | locus YBR021W, strain FUR4, stronger effect = lower value 0.961 | locus YBR023C, strain chs3, stronger effect = lower value 0.974 | locus YBR171W, strain sec66, stronger effect = lower value 0.965 | locus YBR229C, strain ROT2, stronger effect = lower value 0.969 | locus YBR231C, strain swc5, stronger effect = lower value 0.998 | locus YBR279W, strain paf1, stronger effect = lower value 0.989 | locus YCL011C, strain gbp2, stronger effect = lower value 0.993 | locus YCL016C, strain dcc1, stronger effect = lower value 0.981 | locus YCL029C, strain bik1, stronger effect = lower value 0.952 | locus YCL069W, strain vba3, stronger effect = lower value 0.99 | locus YCR088W, strain abp1, stronger effect = lower value 0.969 | locus YDL005C, strain med2, stronger effect = lower value 0.989 | locus YDL035C, strain GPR1, stronger effect = lower value 0.956 | locus YDL040C, strain nat1, stronger effect = lower value 0.976 | locus YDL074C, strain BRE1, stronger effect = lower value 0.855 | locus YDL101C, strain DUN1, stronger effect = lower value 0.956 | locus YDL134C, strain PPH21, stronger effect = lower value 0.939 | locus YDL185W, strain tfp1, stronger effect = lower value 0.994 | locus YDL192W, strain arf1, stronger effect = lower value 0.958 | locus YDR001C, strain nth1, stronger effect = lower value 0.977 | locus YDR069C, strain doa4, stronger effect = lower value 0.982 | locus YDR101C, strain arx1, stronger effect = lower value 0.967 | locus YDR137W, strain rgp1, stronger effect = lower value 0.89 | locus YDR150W, strain NUM1, stronger effect = lower value 0.994 | locus YDR159W, strain sac3, stronger effect = lower value 0.892 | locus YDR162C, strain NBP2, stronger effect = lower value 0.945 | locus YDR195W, strain ref2 1.05 | locus YDR297W, strain sur2, stronger effect = lower value 0.976 | locus YDR318W, strain mcm21, stronger effect = lower value 0.931 | locus YDR334W, strain swr1, stronger effect = lower value 0.974 | locus YDR335W, strain msn5, stronger effect = lower value 0.985 | locus YDR388W, stronger effect = lower value 0.954 | locus YDR392W, strain spt3, stronger effect = lower value 0.866 | locus YDR502C, strain sam2, stronger effect = lower value 0.96 | locus YEL003W, strain gim4, stronger effect = lower value 0.963 | locus YEL037C, strain rad23, stronger effect = lower value 0.956 | locus YEL061C, strain CIN8 (second series), stronger effect = lower value 0.959 | locus YEL061C, strain CIN8, stronger effect = lower value 0.986 | locus YER015W, strain faa2, stronger effect = lower value 0.965 | locus YER016W, strain bim1, stronger effect = lower value 0.962 | locus YER110C, stronger effect = lower value 0.968 | locus YER111C, strain swi4, stronger effect = lower value 0.972 | locus YER155C, strain BEM2 (second series), stronger effect = lower value 0.913 | locus YER155C, strain BEM2, stronger effect = lower value 0.99 | locus YER167W, strain BCK2, stronger effect = lower value 0.956 | locus YFR010W, strain ubp6, stronger effect = lower value 0.97 | locus YGL078C, strain dbp3, stronger effect = lower value 0.985 | locus YGL086W, strain mad1, stronger effect = lower value 0.962 | locus YGL167C, strain pmr1, stronger effect = lower value 0.969 | locus YGL173C, strain kem1, stronger effect = lower value 0.966 | locus YGL227W, strain vid30, stronger effect = lower value 0.998 | locus YGL240W, strain doc1, stronger effect = lower value 0.962 | locus YGL248W, strain PDE1, stronger effect = lower value 0.944 | locus YGL253W, strain hxk2, stronger effect = lower value 0.986 | locus YGR078C, strain PAC10, stronger effect = lower value 0.899 | locus YGR135W, strain pre9, stronger effect = lower value 0.92 | locus YGR229C, strain SMI1, stronger effect = lower value 0.91 | locus YGR252W, strain gcn5, stronger effect = lower value 0.776 | locus YHR013C, strain ard1, stronger effect = lower value 0.955 | locus YHR027C, strain rpn1, stronger effect = lower value 0.983 | locus YHR030C, strain SLT2, stronger effect = lower value 0.977 and 0.969 | locus YHR079C, strain IRE1 (second series), stronger effect = lower value 0.954 | locus YHR079C, strain IRE1, stronger effect = lower value 0.939 | locus YHR094C, strain hxt1, stronger effect = lower value 0.977 | locus YHR129C, strain ARP1, stronger effect = lower value 0.978 | locus YHR142W, strain chs7, stronger effect = lower value 0.923 | locus YHR200W, strain rpn10, stronger effect = lower value 0.948 | locus YIL066C, strain RNR3, stronger effect = lower value 0.935 | locus YIL073C, strain SPO22, stronger effect = lower value 0.962 | locus YIL125W, strain kgd1, stronger effect = lower value 0.978 | locus YIR030C, strain dcg1, stronger effect = lower value 0.971 | locus YJL092W, strain hpr5, stronger effect = lower value 0.99 | locus YJL095W, strain BCK1 (second series), stronger effect = lower value 0.968 | locus YJL095W, strain BCK1, stronger effect = lower value 0.882 and 0.963 | locus YJL115W, strain asf1, stronger effect = lower value 0.995 | locus YJL129C, strain trk1, stronger effect = lower value 0.896 | locus YJL134W, strain LCB3, stronger effect = lower value 0.985 | locus YJL154C, strain vps35, stronger effect = lower value 0.973 | locus YJL164C, strain tpk1, stronger effect = lower value 0.973 | locus YJL166W, strain qcr8, stronger effect = lower value 0.967 | locus YJL168C, strain set2, stronger effect = lower value 0.973 | locus YJL187C, strain SWE1 (second series), stronger effect = lower value 0.912 | locus YJR043C, strain POL32, stronger effect = lower value 0.943 | locus YJR066W, strain TOR1, stronger effect = lower value 0.9
